Laboratory results: PubChem BioAssay (NCI)
Compounds without any hit were thinned out: in the full panel of roughly 83,000, 20% have a hit.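 Cell lines were cultured in 96-well plates, exposed to a single compound concentration, and assessed for percent growth 48 hours later.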 Unmarked numbers belong to inactive results. Activity calls are given as the source filed them. Rule for the calls: active = growth percent below 10; inactive = the rest.

How the values were obtained:
Experiment in all cases: NCI-60 one-dose screen, 48 h (100 = growth as untreated, 0 = no growth, -100 = all killed)
Settings in all cases: 10 µM unless noted
[1] = tested on: NCI-H23 lung
[2] = tested on: NCI-H226 lung
[3] = tested on: NCI-H322M lung
[4] = tested on: HOP-62 NSCLC
[5] = tested on: NCI-H460 lung
[6] = tested on: HOP-92 NSCLC
[7] = tested on: NCI-H522 lung
[8] = tested on: A549/ATCC NSCLC
[9] = tested on: 786-0 renal
[10] = tested on: COLO 205 colon
[11] = tested on: DU-145 prostate
[12] = tested on: K-562 leukemia
[13] = tested on: MALME-3M melanoma
[14] = tested on: MDA-MB-231 breast
[15] = tested on: RXF 393 renal
[16] = tested on: SF-268 CNS
[17] = tested on: SF-295 CNS
[18] = tested on: SF-539 CNS
[19] = tested on: UACC-257 melanoma
[20] = tested on: M14 melanoma

| Compound | growth [1] | growth [2] | growth [3] | growth [4] | growth [5] | growth [6] | growth [7] | growth [8] | growth [9] | growth [10] | growth [11] | growth [12] | growth [13] | growth [14] | growth [15] | growth [16] | growth [17] | growth [18] | growth [19] | growth [20] |
| --- | --- | --- | --- | --- | --- | --- | --- | --- | --- | --- | --- | --- | --- | --- | --- | --- | --- | --- | --- | --- |
| COc1cc(N)c2ncccc2c1Cl | 104% | 96% | 97.9% | 102% | 109% | 101% | 81.8% | 103% | 95% | 116% | 119% | 102% | 113% | 96.2% | 96.5% | 106% | 101% | 87.3% | 109% | 103% |
| CC(c1ccccc1)N1C(=O)CSC1=S (stereo not given) | 51.2% | 83.2% | 74.9% | 59.2% | 0.475% (active) | 47.5% | -14.2% (active) | 78.8% | 21.2% | 1.28% (active) | 26.9% | 5.61% (active) | 79.3% | 29.9% | -25% (active) | 24.9% | 101% | -59.7% (active) | 55.3% | 28.7% |
| C=CC(C)(C)n1cc(C2=C(O)C(=O)C(c3cn(C(C)(C)C=C)c4ccccc34)=C(O)C2=O)c2ccccc21 | 80.7% | 89.9% | 89% | 73.1% | 89.5% | 60.9% | 98.2% | 89.4% | 87.8% | 96.6% | 92.9% | 79.5% | 90.6% | 92.6% | 93.2% | 74.7% | 83.5% | 76.6% | 94% | 69.9% |
| CC(=O)N=c1ccc2nc3c(cc(N)c4ccccc43)oc-2c1 | -27.8% (active) | 80.4% | 3.7% (active) | 1.21% (active) | -41.2% (active) | -56.9% (active) | -78.1% (active) | 11.2% | -43.8% (active) | -84.6% (active) | -96% (active) | -55.7% (active) | -67.3% (active) | -9.2% (active) | 14% | -11.1% (active) | -65.7% (active) | -71.2% (active) | -81.5% (active) | -68.8% (active) |
| COC1CC(OC(=O)c2ccc([N+](=O)[O-])cc2)C(COC(=O)c2ccc([N+](=O)[O-])cc2)O1 (stereo not given) | 105% | 88.9% | 113% | 118% | 105% | 82.8% | 118% | 103% | 105% | 112% | 119% | 107% | 140% | 105% | 103% | 112% | 94.5% | 105% | 91.9% | 110% |
| c1ccc2c(NCCCN3CCN(CCCNc4c5ccccc5nc5ccccc45)CC3)c3ccccc3nc2c1 | -86.2% [100 µM] (active) | -26.2% [100 µM] (active) | -33.2% [100 µM] (active) | -32.5% [100 µM] (active) | -19.5% [100 µM] (active) | -26.4% [100 µM] (active) | -72.1% [100 µM] (active) | -24.8% [100 µM] (active) | -28.5% [100 µM] (active) | -52.6% [100 µM] (active) | -63.4% [100 µM] (active) | -10.1% [100 µM] (active) | -69.7% [100 µM] (active) | -40.3% [100 µM] (active) | -90.3% [100 µM] (active) | -34.9% [100 µM] (active) | -48.1% [100 µM] (active) | -79.2% [100 µM] (active) | -36.4% [100 µM] (active) | -81% [100 µM] (active) |
| O=C(OC1CCCC1)c1ccccc1Cl | 106% | 104% | 99.7% | 97.1% | 101% | 96.2% | 93.1% | 105% | 101% | 107% | 109% | 106% | 102% | 97.3% | 112% | 104% | 100% | 98.6% | 109% | 101% |
| OCCOc1ccc(-c2cc(-c3ccccn3)nc(-c3ccccn3)c2)cc1 | 18.5% | 0.498% (active) | 9.08% (active) | 4.56% (active) | 0.477% (active) | -1.12% (active) | -18.8% (active) | 4.79% (active) | 1.56% (active) | 0.364% (active) | -10.2% (active) | -2.31% (active) | 17.3% | 21.4% | 2.52% (active) | 15% | 14.6% | -6.53% (active) | 1.35% (active) | -62.5% (active) |
